Apoferritin bind: qHTS Assay for Identification of Novel General Anesthetics; Ferritin light chain (Equus caballus), P02791; apoferritin/1-aminoanthracene competitive binding, fluorescence; Potency, µM (highest dose often 77.5 µM), for the others: at the highest dose activity change, negative = displacement, actives largely listed as inhibitors; 350,000 tested, 0.074% active; note: nearly all actives have a fitted effect of over 20% in size
Target sequence (P02791 2-175 limits assumed): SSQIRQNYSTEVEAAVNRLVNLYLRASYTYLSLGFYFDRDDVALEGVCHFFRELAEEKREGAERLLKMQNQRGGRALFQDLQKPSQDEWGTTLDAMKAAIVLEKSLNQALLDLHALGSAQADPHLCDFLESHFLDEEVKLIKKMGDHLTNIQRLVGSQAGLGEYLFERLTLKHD
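Probe: 1-aminoanthracene (50% saturated, PBS). Protein: horse-spleen apoferritin, 10 uM. Incubation: 10 min, room temperature. Detection: 380 nm excitation, 535 nm emission. Analysis: normalized response, four-parameter Hill.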
GALK inh: qHTS Assay for Inhibitors of Human Galactokinase (GALK); P51570; Purified GALK, Kinase-Glo residual ATP luminescence; Potency, µM (series often up to 57.5 µM), for the others: at the highest dose activity change, negative = inhibition, most hits filed as inhibitors; 270,000 tested, 0.007% active
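Human GALK (5 nM) with 35 uM ATP and 100 uM galactose in 20 mM HEPES pH 8.0, 5 mM MgCl2, 60 mM NaCl, 1 mM DTT, 0.01% BSA. After 1 h at room temperature, leftover ATP was read by Kinase-Glo Plus luminescence.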
TrxR1 substrate: qHTS Assay for Substrates of Mammalian Selenoprotein Thioredoxin Reductase 1 (TrxR1): qHTS; Thioredoxin reductase 1, cytoplasmic (Rattus norvegicus), O89049; purified TrxR1 substrate turnover, NADPH consumption readout; Potency, µM (series often up to 114 µM), for the others: top-dose activity change, negative = substrate turnover; 390,000 tested, 0.01% active; note: nearly all actives have a fitted effect of over 50% in size
Target sequence (O89049 whole entry, looked up): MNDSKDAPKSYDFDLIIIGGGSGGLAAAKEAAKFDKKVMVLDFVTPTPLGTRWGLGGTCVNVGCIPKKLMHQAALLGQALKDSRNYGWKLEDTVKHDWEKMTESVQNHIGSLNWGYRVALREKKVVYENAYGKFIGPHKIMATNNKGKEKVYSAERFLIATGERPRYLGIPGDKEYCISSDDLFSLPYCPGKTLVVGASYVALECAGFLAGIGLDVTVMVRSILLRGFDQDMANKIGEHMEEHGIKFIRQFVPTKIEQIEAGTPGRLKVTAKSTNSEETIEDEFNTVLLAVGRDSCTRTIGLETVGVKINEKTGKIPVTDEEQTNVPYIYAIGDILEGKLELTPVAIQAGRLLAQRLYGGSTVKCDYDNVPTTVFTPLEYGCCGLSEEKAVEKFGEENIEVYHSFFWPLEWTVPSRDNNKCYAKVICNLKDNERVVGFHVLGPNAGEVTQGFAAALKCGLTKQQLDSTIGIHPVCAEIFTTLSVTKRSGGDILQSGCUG
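Rat TrxR1, dispensed at 90 nM, was prereduced with 400 uM NADPH (final) for 5 min at ~22 deg C, then incubated with compound 15 min before 400 uM selenite. A first-read NADPH fluorescence drop versus no-compound background flagged substrates.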
TrxR1 inh: qHTS Assay for Inhibitors of Mammalian Selenoprotein Thioredoxin Reductase 1 (TrxR1): qHTS; Potency, µM (series often up to 114 µM), inactives show top-dose activity change, negative = inhibition, usual class: inhibitors; 390,000 tested, 1% active; Thioredoxin reductase 1, cytoplasmic (Rattus norvegicus), O89049; recombinant rTrxR1, NADPH fluorescence consumption, selenite substrate; AID 588453, 2011; note: nearly all actives have a fitted effect of over 65% in size
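Rat TrxR1 (90 nM in the dispensed reagent) was pre-reduced with 400 uM NADPH for 5 min at room temperature, then incubated with compound for 15 min. After 400 uM selenite was added, NADPH fluorescence (Ex 340/Em 450 nm) was followed for 8 min.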
mIDH1 inhibitor: qHTS for Inhibitors of mutant isocitrate dehydrogenase 1 (IDH1): qHTS. IDH1-R132H enzyme, NADPH consumption, diaphorase/resazurin fluorescence. Potency, µM (doses to about 76.6 µM), without a hit: top-dose activity change, negative = inhibition, most hits filed as inhibitors. Isocitrate dehydrogenase [NADP] cytoplasmic (Homo sapiens), O75874. 390,000 tested, 0.093% active; note: nearly all actives have a fitted effect of over 65% in size
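IDH1-R132H (0.5 ug/mL) preincubated 30 min with compound, then NADPH (0.016 mM) and alpha-KG (2 mM) added; 80 min at RT, pH 7.5. Remaining NADPH coupled via diaphorase/resazurin to fluorescence (540/590 nm); concentration-response curves normalized to no-enzyme control.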
PKM2 activator: qHTS Assay for Activators of Human Muscle isoform 2 Pyruvate Kinase; purified PKM2, Kinase-Glo ATP luminescence, activation; response scale: 0% is enzyme alone, no compound; Potency, µM (top dose mostly 57.5 µM), without a hit: at the highest dose activation, hits mostly activators; 260,000 tested, 0.34% active; AID 1631, 2009; note: nearly all actives have a fitted effect of over 55% in size
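Purified hPK-M2 (>95%) run at intermediate activity with 0.1 mM ADP and 0.5 mM PEP in 50 mM imidazole pH 7.2, KCl, MgCl2; 1 h room temperature. ATP formed read by Kinase-Glo luminescence; normalized to uninhibited and no-enzyme controls.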
Numbers without * were called inactive; ? = inconclusive; / = not tested or not shown; [ ] = dose if it differs, or a comment. Most compounds without a hit are left out; they make up all but 1.3% or so of the library. Calls come from the whole dose curve; as a rule, active = well fitted curve in the direction sought with a large enough effect; inconclusive = small, poorly fitted or top-dose-only effect, or another doubt; inactive = no such curve, though single readings can be large; an effect the other way counts as inactive or inconclusive. % is set by controls: 0 for no effect and ±100 for the full control effect; potency is the fitted concentration of half-maximal effect.

SMILES	Apoferritin bind	GALK inh	TrxR1 substrate	TrxR1 inh	mIDH1 inhibitor	PKM2 activator
CCOC(=O)Cc1csc(NC(=O)/C=C/c2ccco2)n1	0%	0%	-3%	79µM*	0%	6%
CCOC(=O)C1Nc2ccccc2C2C(O)C(O)CC12 (configuration not stated)	/	/	-4%	18µM*	12%	/
COP(=O)(OC)c1ccc(NCc2cc(O)ccc2O)cc1	/	/	-5%	79µM*	12%	/
O=C(/C=C/c1ccco1)Nc1nc(-c2ccccn2)cs1	-13%	5%	9%[0.0914 µM]	14µM*	0%	8%
Cc1ccnc2ccc(N)cc12	/	/	6%	13%	/	/
CCCNC(=O)C1CN(S(=O)(=O)c2ccc(C)cc2)c2ccccc2O1 (configuration not stated)	-13%	-2%	4%	15%[0.457 µM]	10%	0%
Clc1ccc2c(Cl)cc[n+](CCC3CCCCC3)c2c1	/	/	-7%	-24%	/	/
CSc1ccc(S(=O)(=O)N2CCC(C(=O)NCc3ccco3)CC2)cc1	-4%	3%	1%	5%	16%	10µM*
Cc1ccc(S(=O)(=O)NC(C(=O)Oc2ccc3ccc(=O)oc3c2)c2ccccc2)cc1 (configuration not stated)	457%	-1%	259%	50µM*	9%	-2%
CC(Sc1nc(=O)cc(N)n1CCc1ccccc1)C(=O)Nc1ccccc1C#N (configuration not stated)	4%	/	-1%	9%	-7%	/
COc1cc(C2Nc3cccc4cccc(c34)N2)ccc1O	-20%	6%	12%[57.1 µM]	-65%	7%	-1%[11.5 µM]
COc1ccc(CN(C)C(=O)CCl)cc1	-8%	10%	5%[57.1 µM]	?	-4%	3%
Cc1ccc2cc(C3CC(c4ccco4)=NN3S(C)(=O)=O)c(Cl)nc2c1 (configuration not stated)	1%	-1%	-4%	79µM*	-4%	17%
CCOc1ccc(N2CC(NC(=O)c3ccc4c(c3)OCO4)CC2=O)cc1 (configuration not stated)	5%	/	1%[57.1 µM]	2%[57.1 µM]	-4%	/
Cc1cc2oc(C(=O)N(Cc3ccccc3)C3CCS(=O)(=O)C3)cc(=O)c2cc1C (configuration not stated)	?	/	11%	12%	11%	/
O=[N+]([O-])C(/C=C(/Cl)[N+](=O)[O-])=C(N1CCCCC1)N1CCCCC1	-3%	5%	-10%[57.1 µM]	7.9µM*	-5%	-2%
CCC(C(=O)NCCc1ccccc1)n1nc(C)c2sc3ccccc3c2c1=O (configuration not stated)	1%	/	41%	12%	-7%	/
CC(C)(C)c1ccc(/C=C/C(=O)Nc2ccc(S(N)(=O)=O)cc2)cc1	?	/	-11%	7%	6%	/
Cc1ccc(N2C(=O)C3C4C=CC(CNC(=S)N5CCN(c6ccccc6)CC5)(O4)C3C2=O)cc1 (configuration not stated)	-6%	-1%	0%	20µM*	2%	?
CC(=O)c1cccc(NC(=S)NC(=O)c2cncc(Br)c2)c1	-8%	4%	-9%	22µM*	0%	0%
O=C(c1ccc2nc(-c3ccco3)c(-c3ccco3)nc2c1)N1CCN(c2ncccn2)CC1	107%	0%	5%	13µM*	-2%	16%
Fc1cccc(Cl)c1Cn1nnc2c(NCc3ccccn3)ncnc21	-9%	1%	-3%	-2%	-3%	30%
O=c1[nH]c(/C=C/c2ccccc2)c([N+](=O)[O-])c(=O)[nH]1	-2%	-14%	-10%	-5%[57.1 µM]	-23%	3%[11.5 µM]
Cc1cc(C(=O)O)ccc1-c1ccc(/C=C2\NC(=O)N(Cc3ccccc3Cl)C2=O)o1	-11%	-3%	-11%[57.1 µM]	0%[57.1 µM]	10%	20µM*
COc1cccc2c1C(=O)/C(=C\c1ccc(N(C)C)cc1)C2	/	/	-4%	7%	/	/
SMILES	Apoferritin bind	GALK inh	TrxR1 substrate	TrxR1 inh	mIDH1 inhibitor	PKM2 activator
Cc1cc(C)nc(SCc2cc(=O)c(OC(=O)c3ccc(Br)o3)co2)n1	-22%	-1%	-11%	79µM*	3%	14%
Cc1ccc(-c2ccc(/C=N/NC(=O)CN3CCCC3)o2)cc1Cl	18µM*	-3%	5%[57.1 µM]	-11%[57.1 µM]	9%	2%
O=C(CCN1CCCCC1)c1cccc(Cl)c1	/	/	12%[57.1 µM]	0.35µM*	8%	/
CCC(NC(=O)OCc1ccccc1)C(=O)Oc1ccc2ccc(=O)oc2c1 (configuration not stated)	343%	0%	117%	50µM*	-1%	/
O=C(Nc1cccnc1)C1(F)C(F)(F)C(F)(F)C(F)(F)C(F)(F)C1(F)F	13µM*	-2%	-10%[57.1 µM]	?	2%	-3%
O=C(COc1ccccc1C(=O)Nc1ccccc1)Nc1ccc2ccccc2c1	/	/	3%	14%	/	/
Cn1c(/C=C/c2ccc([N+](=O)[O-])o2)nc2ccccc2c1=O	-11%	-6%	-12%	10µM*	6%	7%
CCNS(=O)(=O)c1ccc(NC(=O)c2ccc(Cn3cc([N+](=O)[O-])cn3)o2)cc1	-12%	-1%	-5%[57.1 µM]	-3%[57.1 µM]	-13%	18µM*
CN(C)C(=O)CCc1nc2sc3c(c2c(=O)[nH]1)CCCC3	-8%	1%	-1%	-3%	1%	0%
Cc1cc(S(=O)(=O)ON2C(=O)c3ccccc3C2=O)ccc1F	7%	0%	25%	?	-1%	4%[0.46 µM]
Cc1cccc(C)c1NC(=O)C(=O)NCC(c1cccnc1)N1CCc2ccccc21 (configuration not stated)	-6%	/	-3%	7%	-7%	/
Cc1ccccc1C(=O)Nc1cc2c(cc1N1CCCCC1)n(C)c(=O)n2C	-11%	/	-11%	1%	?	/
CCc1ccccc1NC(=O)Nc1c[nH]c(=O)[nH]c1=O	-3%	/	-1%[57.1 µM]	12%[57.1 µM]	-4%	/
C=C1C=C(C)n2ncc(C(=O)Nc3ccc(C)cn3)c2N1	/	/	-3%	9%	/	/
CC1=CC(C)(C)Nc2ccc(OC(=O)CN3C(=O)c4cccc5cccc(c45)C3=O)cc21	-24%	1%	9%	8.9µM*	16%	29%
COc1ccc(-c2nnc(SCC(=O)Nc3ccc(C(C)=O)cc3)nc2-c2ccc(OC)cc2)cc1	?	/	6%[57.1 µM]	19%[57.1 µM]	-5%	/

Screening results: PubChem, National Center for Advancing Translational Sciences (NCATS)
